Common to all, as to test: DAPPL (digital affinity profiling via proximity ligation, sequencing); 10 mM Tris-HCl pH 7.5, 50 mM NaCl, 1 mM DTT, 4% glycerol, room temperature, 30 min; GST-TFs on glutathione beads, 16-mer random dsDNA library, 0.1% formaldehyde crosslink after washing; high values mean tight binding
In one experiment the target is T1, FLI1 (Homo sapiens, UniProt Q01543 1-452).
T1 sequence: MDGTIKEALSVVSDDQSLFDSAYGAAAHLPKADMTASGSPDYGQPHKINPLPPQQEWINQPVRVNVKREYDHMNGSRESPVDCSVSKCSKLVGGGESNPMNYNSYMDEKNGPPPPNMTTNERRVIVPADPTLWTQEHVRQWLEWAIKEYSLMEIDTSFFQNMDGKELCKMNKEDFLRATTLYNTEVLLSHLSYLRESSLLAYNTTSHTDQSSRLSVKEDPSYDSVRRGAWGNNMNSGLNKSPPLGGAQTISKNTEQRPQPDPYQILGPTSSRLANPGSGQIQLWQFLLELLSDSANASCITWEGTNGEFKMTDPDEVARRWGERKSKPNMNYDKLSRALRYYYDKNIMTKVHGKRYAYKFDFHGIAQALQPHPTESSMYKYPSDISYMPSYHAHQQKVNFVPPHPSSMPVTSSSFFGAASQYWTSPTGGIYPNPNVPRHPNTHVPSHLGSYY
Particulars: protein: recombinant; tags: N-terminal GST; dsDNA, one strand shown. In a few lines:
(§1)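 Yeast served to express human transcription factors as GST fusions, which were then captured on glutathione beads and labelled with DNA barcodes. Pooled with a tag-only sample, they were incubated with 200 nmole of a 16-mer random double-stranded DNA library for 30 min at room temperature in Tris/NaCl/DTT/glycerol buffer, washed, crosslinked with 0.1% formaldehyde, ligated by proximity, amplified by PCR and sequenced. Dividing each hexamer's read frequency for a factor by its frequency for the tag-only sample gives the binding signal.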

A further experiment concerns the target T2, ELK1 (Homo sapiens, UniProt P19419 1-428).
T2 sequence: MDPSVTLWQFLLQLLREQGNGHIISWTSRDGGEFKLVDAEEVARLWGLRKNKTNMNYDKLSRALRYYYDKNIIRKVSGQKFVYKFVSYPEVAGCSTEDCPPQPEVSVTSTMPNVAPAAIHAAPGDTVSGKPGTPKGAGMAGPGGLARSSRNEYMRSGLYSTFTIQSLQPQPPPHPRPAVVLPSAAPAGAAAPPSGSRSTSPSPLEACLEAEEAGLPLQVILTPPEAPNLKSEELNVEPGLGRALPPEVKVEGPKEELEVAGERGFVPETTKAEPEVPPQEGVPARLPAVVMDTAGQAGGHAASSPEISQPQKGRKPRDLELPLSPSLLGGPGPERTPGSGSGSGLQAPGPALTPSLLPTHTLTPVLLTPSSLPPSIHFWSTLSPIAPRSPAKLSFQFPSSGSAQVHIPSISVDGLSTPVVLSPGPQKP
Particulars: protein: recombinant; tags: N-terminal GST; dsDNA, one strand shown. In a few lines: as §1

The target of a further experiment is T3, GABPA (Homo sapiens, UniProt Q06546 1-454).
T3 sequence: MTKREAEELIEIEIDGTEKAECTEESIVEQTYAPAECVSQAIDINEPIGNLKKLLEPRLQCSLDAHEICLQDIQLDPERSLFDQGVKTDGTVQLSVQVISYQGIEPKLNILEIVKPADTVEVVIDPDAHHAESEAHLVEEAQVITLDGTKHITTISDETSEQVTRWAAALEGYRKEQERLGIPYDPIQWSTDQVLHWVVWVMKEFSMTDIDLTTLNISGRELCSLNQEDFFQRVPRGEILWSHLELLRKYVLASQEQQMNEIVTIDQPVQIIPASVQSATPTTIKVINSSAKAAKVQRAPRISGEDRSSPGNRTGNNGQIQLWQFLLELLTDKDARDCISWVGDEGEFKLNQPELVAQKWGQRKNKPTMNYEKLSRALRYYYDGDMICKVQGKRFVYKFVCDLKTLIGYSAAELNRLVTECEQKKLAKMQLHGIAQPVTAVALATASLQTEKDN
As to conditions: protein: recombinant; tags: N-terminal GST; dsDNA, one strand shown. In a few lines:
as §1

Another experiment addresses T4, ERG (Homo sapiens, UniProt P11308 1-479).
T4 sequence: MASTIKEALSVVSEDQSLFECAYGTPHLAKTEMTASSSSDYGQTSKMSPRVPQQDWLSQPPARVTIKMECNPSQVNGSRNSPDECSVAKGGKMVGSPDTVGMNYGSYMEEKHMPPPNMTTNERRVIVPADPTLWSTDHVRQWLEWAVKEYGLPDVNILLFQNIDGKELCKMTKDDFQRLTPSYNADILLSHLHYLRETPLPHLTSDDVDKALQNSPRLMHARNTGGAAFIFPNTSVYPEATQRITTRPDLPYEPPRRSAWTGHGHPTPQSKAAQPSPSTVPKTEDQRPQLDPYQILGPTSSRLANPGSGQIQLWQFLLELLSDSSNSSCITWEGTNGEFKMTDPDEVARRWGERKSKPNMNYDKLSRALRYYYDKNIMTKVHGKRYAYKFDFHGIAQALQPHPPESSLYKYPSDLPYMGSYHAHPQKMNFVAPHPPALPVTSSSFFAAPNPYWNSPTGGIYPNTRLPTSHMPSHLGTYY
Particulars: protein: recombinant; tags: N-terminal GST; dsDNA, one strand shown. The essentials:
as §1

In a further experiment the target is ELF1 (Homo sapiens, UniProt P32519 1-619). Particulars: protein: recombinant; tags: N-terminal GST; dsDNA, one strand shown. In a few lines:
as §1

The target in the next experiment is T5, EHF (Homo sapiens, UniProt Q9NZC4 1-300).
T5 sequence: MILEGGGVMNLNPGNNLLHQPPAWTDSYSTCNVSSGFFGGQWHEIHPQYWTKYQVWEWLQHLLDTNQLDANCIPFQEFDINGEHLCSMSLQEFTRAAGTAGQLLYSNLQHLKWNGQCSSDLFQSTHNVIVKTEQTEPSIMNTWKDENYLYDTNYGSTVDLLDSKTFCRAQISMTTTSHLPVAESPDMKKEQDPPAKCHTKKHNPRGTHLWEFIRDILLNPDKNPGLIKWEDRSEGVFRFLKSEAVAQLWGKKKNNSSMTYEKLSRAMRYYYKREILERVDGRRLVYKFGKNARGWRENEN
Particulars: protein: recombinant; tags: N-terminal GST; dsDNA, one strand shown. In a few lines: as §1

The next experiment has as its target SPI1 (Homo sapiens, UniProt P17947 1-270). As to conditions: protein: recombinant; tags: N-terminal GST; dsDNA, one strand shown. In a few lines: as §1
The next experiment concerns the target SPIB (Homo sapiens, UniProt Q01892 1-262). Particulars: protein: recombinant; tags: N-terminal GST; dsDNA, one strand shown. In a few lines:
as §1

The next experiment concerns the target T6, ELK3 (Homo sapiens, UniProt P41970 1-407).
T6 sequence: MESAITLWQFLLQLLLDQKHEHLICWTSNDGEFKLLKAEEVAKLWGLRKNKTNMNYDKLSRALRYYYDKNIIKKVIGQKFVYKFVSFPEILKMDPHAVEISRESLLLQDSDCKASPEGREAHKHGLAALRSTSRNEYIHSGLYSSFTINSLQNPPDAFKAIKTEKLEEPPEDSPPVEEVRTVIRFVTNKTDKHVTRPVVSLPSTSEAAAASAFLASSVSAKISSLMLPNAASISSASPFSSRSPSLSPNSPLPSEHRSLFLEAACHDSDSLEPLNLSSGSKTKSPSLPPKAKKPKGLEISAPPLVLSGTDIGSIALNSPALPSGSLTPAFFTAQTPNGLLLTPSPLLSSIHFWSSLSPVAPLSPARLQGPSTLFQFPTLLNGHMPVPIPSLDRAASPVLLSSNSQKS
As to conditions: protein: recombinant; tags: N-terminal GST; dsDNA, one strand shown. The essentials: as §1

The target in a further experiment is T7, FEV (Homo sapiens, UniProt Q99581 1-238).
T7 sequence: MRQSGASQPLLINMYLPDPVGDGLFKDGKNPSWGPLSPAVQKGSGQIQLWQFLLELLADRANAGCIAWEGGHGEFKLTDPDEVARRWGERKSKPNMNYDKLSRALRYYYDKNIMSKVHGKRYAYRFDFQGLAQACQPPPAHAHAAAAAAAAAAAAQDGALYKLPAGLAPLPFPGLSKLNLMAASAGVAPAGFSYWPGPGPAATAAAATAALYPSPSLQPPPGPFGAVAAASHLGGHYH
As to conditions: protein: recombinant; tags: N-terminal GST; dsDNA, one strand shown. The essentials: as §1

The target of another experiment is ETV5 (Homo sapiens, UniProt P41161 1-510). As to conditions: protein: recombinant; tags: N-terminal GST; dsDNA, one strand shown. The essentials:
as §1

A further experiment addresses HSF1 (Homo sapiens, UniProt Q00613 1-529). Particulars: protein: recombinant; tags: N-terminal GST; chain copies: 3; dsDNA, one strand shown. In a few lines:
as §1

For the next experiment, the target named is T8, SPIC (Homo sapiens, UniProt Q8N5J4 1-248).
T8 sequence: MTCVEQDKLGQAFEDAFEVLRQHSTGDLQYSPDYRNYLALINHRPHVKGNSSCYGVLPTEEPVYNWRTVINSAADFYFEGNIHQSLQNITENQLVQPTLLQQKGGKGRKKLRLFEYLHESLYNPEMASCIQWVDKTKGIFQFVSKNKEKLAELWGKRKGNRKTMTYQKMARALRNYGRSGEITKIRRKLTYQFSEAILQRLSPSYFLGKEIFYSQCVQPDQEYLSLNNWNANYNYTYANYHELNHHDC
Particulars: protein: recombinant; tags: N-terminal GST; dsDNA, one strand shown. The essentials:
as §1

The next experiment addresses ELF4 (Homo sapiens, UniProt Q99607 1-663). As to conditions: protein: recombinant; tags: N-terminal GST; dsDNA, one strand shown. In a few lines:
as §1

A further experiment deals with T9, ELK4 (Homo sapiens, UniProt P28324-2 1-405).
T9 sequence: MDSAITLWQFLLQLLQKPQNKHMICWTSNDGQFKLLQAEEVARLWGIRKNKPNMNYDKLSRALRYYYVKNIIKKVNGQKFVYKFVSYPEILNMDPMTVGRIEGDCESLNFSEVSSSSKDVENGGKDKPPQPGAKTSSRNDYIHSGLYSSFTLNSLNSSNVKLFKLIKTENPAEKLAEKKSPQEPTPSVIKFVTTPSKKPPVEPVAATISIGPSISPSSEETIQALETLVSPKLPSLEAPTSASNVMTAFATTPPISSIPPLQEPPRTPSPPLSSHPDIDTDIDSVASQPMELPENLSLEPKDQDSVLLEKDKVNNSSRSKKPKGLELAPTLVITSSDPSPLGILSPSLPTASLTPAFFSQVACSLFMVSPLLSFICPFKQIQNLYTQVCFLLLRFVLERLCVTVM
As to conditions: protein: recombinant; tags: N-terminal GST; dsDNA, one strand shown. The essentials: as §1

For the next experiment, the target named is T10, ETV2 (Homo sapiens, UniProt O00321 1-342).
T10 sequence: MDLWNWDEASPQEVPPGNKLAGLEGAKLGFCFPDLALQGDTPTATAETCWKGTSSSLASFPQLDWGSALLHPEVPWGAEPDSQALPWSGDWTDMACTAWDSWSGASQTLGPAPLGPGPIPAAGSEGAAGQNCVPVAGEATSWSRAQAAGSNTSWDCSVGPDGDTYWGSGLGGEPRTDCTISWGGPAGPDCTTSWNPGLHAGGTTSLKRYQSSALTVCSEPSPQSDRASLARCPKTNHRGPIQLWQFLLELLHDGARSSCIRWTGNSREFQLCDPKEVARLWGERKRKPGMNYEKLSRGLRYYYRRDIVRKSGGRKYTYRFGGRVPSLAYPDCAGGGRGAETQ
As to conditions: protein: recombinant; tags: N-terminal GST; dsDNA, one strand shown. The essentials: as §1

In a further experiment the target is T11, ELF3 (Homo sapiens, UniProt P78545 1-371).
T11 sequence: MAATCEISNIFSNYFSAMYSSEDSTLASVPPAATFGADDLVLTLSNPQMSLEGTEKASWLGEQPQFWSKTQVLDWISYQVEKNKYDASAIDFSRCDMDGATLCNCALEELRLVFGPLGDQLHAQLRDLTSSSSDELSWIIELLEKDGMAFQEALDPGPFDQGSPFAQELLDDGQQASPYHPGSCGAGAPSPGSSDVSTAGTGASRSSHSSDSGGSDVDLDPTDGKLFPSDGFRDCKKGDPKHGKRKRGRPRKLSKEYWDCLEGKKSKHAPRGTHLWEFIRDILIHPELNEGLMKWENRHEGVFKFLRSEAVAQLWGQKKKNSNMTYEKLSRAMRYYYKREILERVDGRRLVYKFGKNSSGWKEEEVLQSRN
Particulars: protein: recombinant; tags: N-terminal GST; dsDNA, one strand shown. The essentials: as §1

For a further experiment, the target named is CRX (Homo sapiens, UniProt O43186 1-299). As to conditions: protein: recombinant; tags: N-terminal GST; dsDNA, one strand shown. The essentials: as §1
Sequence of CRX (O43186 whole entry): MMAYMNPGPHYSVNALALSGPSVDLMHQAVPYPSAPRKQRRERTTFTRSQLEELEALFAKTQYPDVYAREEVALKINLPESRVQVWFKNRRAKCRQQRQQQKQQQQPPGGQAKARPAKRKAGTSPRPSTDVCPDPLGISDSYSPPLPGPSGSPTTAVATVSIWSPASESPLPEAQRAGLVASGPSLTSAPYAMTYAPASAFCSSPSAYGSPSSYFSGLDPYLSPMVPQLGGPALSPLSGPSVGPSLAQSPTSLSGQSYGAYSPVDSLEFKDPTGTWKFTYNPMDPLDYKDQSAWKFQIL
A further experiment concerns the target ETV1 (Homo sapiens, UniProt P50549 1-477). As to conditions: protein: recombinant; tags: N-terminal GST; dsDNA, one strand shown. The essentials:
as §1

Our source for the binding signal values is article PMC7862700, “An all-to-all approach to the identification of sequence-specific readers for epigenetic DNA modifications on cytosine”.

Sequence of ELF4 (Q99607 whole entry): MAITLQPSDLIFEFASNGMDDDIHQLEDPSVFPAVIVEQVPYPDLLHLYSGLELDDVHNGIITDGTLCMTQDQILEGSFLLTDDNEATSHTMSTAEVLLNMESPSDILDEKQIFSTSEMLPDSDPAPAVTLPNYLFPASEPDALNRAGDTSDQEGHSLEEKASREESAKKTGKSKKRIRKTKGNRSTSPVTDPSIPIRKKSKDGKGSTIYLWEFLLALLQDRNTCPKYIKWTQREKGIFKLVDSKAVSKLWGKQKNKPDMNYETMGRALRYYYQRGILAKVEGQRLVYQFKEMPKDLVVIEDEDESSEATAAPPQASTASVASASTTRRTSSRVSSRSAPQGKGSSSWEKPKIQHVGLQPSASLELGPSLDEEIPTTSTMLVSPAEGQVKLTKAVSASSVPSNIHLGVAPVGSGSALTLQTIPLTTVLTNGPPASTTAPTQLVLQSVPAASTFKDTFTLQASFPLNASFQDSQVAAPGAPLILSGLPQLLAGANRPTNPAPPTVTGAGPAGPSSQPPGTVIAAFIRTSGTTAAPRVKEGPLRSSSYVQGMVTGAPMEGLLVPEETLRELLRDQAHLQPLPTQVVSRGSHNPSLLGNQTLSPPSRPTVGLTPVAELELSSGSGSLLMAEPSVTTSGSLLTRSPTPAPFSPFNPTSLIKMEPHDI
Sequence of ELF1 (P32519 whole entry): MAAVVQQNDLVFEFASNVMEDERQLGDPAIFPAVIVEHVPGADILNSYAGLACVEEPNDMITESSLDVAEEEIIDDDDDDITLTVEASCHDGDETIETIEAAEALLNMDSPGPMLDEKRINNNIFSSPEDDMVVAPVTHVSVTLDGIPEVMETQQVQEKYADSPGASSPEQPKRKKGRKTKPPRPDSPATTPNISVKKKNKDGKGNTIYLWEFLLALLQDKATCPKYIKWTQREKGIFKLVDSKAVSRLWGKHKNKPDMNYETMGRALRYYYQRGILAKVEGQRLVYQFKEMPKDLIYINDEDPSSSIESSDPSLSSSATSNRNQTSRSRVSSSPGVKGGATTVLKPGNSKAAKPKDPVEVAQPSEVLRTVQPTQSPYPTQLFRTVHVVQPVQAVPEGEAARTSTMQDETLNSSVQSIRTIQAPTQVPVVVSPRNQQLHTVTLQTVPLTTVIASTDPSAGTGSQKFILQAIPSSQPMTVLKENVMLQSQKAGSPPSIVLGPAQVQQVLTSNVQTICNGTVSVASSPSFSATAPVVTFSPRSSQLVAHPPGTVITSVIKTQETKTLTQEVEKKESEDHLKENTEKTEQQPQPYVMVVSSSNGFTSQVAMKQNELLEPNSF
Sequence of ETV1 (P50549 whole entry): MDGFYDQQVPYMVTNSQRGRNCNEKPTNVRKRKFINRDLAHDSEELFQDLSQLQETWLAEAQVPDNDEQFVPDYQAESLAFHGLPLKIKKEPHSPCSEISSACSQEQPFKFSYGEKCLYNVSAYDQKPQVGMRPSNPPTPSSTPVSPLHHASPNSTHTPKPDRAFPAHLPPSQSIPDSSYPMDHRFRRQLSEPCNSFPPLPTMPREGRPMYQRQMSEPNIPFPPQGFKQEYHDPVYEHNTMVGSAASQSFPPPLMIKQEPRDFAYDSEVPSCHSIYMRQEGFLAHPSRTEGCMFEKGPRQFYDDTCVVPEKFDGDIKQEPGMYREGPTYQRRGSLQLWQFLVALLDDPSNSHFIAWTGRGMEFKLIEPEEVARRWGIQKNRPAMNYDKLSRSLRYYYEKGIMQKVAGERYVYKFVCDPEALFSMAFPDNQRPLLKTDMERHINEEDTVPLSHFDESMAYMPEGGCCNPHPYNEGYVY
Sequence of SPIB (Q01892 whole entry): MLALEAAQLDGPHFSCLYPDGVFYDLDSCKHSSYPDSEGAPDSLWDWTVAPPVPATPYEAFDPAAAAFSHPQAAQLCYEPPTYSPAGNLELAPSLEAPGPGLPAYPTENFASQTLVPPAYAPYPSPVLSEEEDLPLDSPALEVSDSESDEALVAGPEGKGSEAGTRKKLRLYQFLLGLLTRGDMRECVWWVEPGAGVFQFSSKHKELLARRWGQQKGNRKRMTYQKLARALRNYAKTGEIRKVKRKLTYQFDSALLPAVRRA
Sequence of ETV5 (P41161 whole entry): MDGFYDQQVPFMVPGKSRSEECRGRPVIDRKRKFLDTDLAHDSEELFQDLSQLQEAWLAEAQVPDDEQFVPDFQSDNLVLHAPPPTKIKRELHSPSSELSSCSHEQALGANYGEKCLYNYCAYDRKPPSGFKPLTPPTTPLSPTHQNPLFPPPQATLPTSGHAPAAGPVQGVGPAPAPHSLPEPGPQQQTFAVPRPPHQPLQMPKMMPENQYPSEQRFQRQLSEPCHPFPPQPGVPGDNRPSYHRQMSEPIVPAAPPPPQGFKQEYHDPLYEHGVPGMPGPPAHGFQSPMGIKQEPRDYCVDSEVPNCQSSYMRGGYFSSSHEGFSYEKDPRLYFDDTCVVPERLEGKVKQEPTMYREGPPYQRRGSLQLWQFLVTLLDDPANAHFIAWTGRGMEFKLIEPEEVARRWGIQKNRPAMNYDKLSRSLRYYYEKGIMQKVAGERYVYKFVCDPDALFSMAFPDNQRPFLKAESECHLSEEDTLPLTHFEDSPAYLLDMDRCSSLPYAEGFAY
Sequence of HSF1 (Q00613 whole entry): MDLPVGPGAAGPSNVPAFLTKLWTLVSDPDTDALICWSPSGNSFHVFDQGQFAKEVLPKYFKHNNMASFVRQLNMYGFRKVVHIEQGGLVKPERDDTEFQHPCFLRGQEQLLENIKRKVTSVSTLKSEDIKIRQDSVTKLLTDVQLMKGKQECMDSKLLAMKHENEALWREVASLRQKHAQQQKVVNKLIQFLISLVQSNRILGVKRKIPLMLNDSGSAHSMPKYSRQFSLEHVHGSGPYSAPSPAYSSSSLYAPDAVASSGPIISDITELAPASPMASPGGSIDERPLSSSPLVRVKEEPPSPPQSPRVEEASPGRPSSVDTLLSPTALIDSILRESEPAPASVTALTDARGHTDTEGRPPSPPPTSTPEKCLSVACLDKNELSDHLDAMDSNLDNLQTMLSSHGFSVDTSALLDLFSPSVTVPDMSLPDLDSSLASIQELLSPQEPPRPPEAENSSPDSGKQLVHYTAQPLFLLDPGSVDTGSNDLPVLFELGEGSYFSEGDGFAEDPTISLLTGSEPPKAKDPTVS

As to CTTTAC, the binding signal with FLI1 is 1.24 fold enrichment (6-mer frequency, TF over GST control); in the experiment with ELK1 it was 1.43 fold enrichment (6-mer frequency, TF over GST control); in the experiment with GABPA it was 1.51 fold enrichment (6-mer frequency, TF over GST control); with ERG, 1.31 fold enrichment (6-mer frequency, TF over GST control); with ELF1 it was 1.4 fold enrichment (6-mer frequency, TF over GST control); in the experiment with EHF it was 1.38 fold enrichment (6-mer frequency, TF over GST control). Besides, the binding signal with SPI1 is 1.4 fold enrichment (6-mer frequency, TF over GST control); with SPIB it was 1.41 fold enrichment (6-mer frequency, TF over GST control); with ELK3 it was 1.47 fold enrichment (6-mer frequency, TF over GST control); with FEV, 1.31 fold enrichment (6-mer frequency, TF over GST control); in the experiment with ETV5, 1.3 fold enrichment (6-mer frequency, TF over GST control); with HSF1, 1.37 fold enrichment (6-mer frequency, TF over GST control). For the same sequence, the binding signal in the experiment with SPIC is 1.4 fold enrichment (6-mer frequency, TF over GST control); with ELF4, 1.45 fold enrichment (6-mer frequency, TF over GST control); with ELK4, 1.44 fold enrichment (6-mer frequency, TF over GST control); with ETV2, 1.41 fold enrichment (6-mer frequency, TF over GST control); with ELF3, 1.44 fold enrichment (6-mer frequency, TF over GST control); with CRX, 1.51 fold enrichment (6-mer frequency, TF over GST control). The binding signal with ETV1 is 1.3 fold enrichment (6-mer frequency, TF over GST control).
